{"source": "ChEMBL document CHEMBL4888484", "about": "“Replenishing the malaria drug discovery pipeline: Screening and hit evaluation of the MMV Hit Generation Library 1 (HGL1) against asexual blood stage Plasmodium falciparum ,using a nano luciferase reporter read-out” (2022)", "note": "Screen size: about 4,800 compounds; about 420 (8.8%) showed an effect of 50% or more. For the sample, strong results were picked, then their nearest neighbours and some compounds at random.", "data": [{"tested_on": "Plasmodium falciparum", "test": "Confirmatory screen in NF54 nanoGlo assay, in single point, at 2uM, 72h", "type": "functional, Erythrocyte", "details": "timepoint 72 hour", "units": {"% Inhibition": "%"}, "values": [{"smiles": "Cc1ccc(S(=O)(=O)N2CCN(C(=O)c3cc(C4CC4)nc4c3c(C)nn4C(C)C)CC2)cc1", "% Inhibition": -1}, {"smiles": "Cc1nnc2ccc(S(=O)(=O)N(Cc3ccccc3F)c3cc(F)cc(F)c3)cn12", "% Inhibition": -5}, {"smiles": "COc1ccnc(CN2CC[C@](C)(O)[C@H](O)C2)c1", "% Inhibition": -2}, {"smiles": "N#Cc1c(CN2CCOCC2)cc(=O)n2c1[nH]c1ccccc12", "% Inhibition": -4}, {"smiles": "CC(=O)Nc1cccc(C#CCN2CCN(c3ccc(F)cc3)CC2)c1", "% Inhibition": -5}, {"smiles": "N#C[C@@H](C(=O)NCc1cccnc1)c1nc(-c2ccccc2)cs1", "% Inhibition": -1}, {"smiles": "Cc1nccc(NC(=O)C2CCC(F)(F)CC2)c1Cl", "% Inhibition": -4}, {"smiles": "CCC(C)NCC(O)Cn1c(-c2ccccc2)c(-c2ccccc2)c2cc(C)ccc21", "note": "(stereo not given)", "% Inhibition": 92}, {"smiles": "COc1cncc(C(=O)N2CCCc3cc(S(C)(=O)=O)ccc32)n1", "% Inhibition": 9}, {"smiles": "Cc1nc2cccnc2n1-c1cc(C(=O)NCc2ccccc2Cl)ccc1Cl", "% Inhibition": -2}, {"smiles": "O=C(C[C@H]1CCCN1c1ccnc(C2CC2)n1)c1ccco1", "% Inhibition": 3}, {"smiles": "Cc1c(-c2nn(-c3nc(C4CC4)cc(C(F)(F)F)n3)c(-c3cnn(C)c3C)c2Cl)cnn1C", "% Inhibition": 69}, {"smiles": "COc1ccc(Cl)cc1C(=O)Nc1cc(C2CC2)nn1-c1nc(C)cc(=O)[nH]1", "% Inhibition": 66}, {"smiles": "O=C(Nc1cccc2cccnc12)c1cncc(Br)c1", "% Inhibition": -12}, {"smiles": "COc1c(O)ccc2c(=O)c3c(O)cc(O)c(OC)c3n(C)c12", "% Inhibition": -3}, {"smiles": "CCc1cccc(NC(=O)Cn2ccc3ccc(-c4nnc(C)o4)cc32)c1", "% Inhibition": 81}, {"smiles": "O=C(c1ccoc1)N1CCC[C@H](C(=O)N2CCN(C(c3ccccc3)c3ccccc3)CC2)C1", "% Inhibition": -1}, {"smiles": "CNS(=O)(=O)CC(=O)Nc1cc(Br)c(F)cc1F", "% Inhibition": -12}, {"smiles": "O=C1Nc2ccccc2O[C@H]2C[C@@H]1N(CC1CC1)C2", "% Inhibition": -10}, {"smiles": "Cc1csc(NC(=O)NCCc2cc(F)cc3c2OCOC3)n1", "% Inhibition": -14}, {"smiles": "COc1cc(NC(=O)N[C@@H](C)C(=O)N2CCc3ccccc32)cc(OC)c1", "% Inhibition": 4}, {"smiles": "CCOc1cccc(-c2ccc3nc(-c4cccc(OC)c4)c(CCC(=O)NCCc4ccc(OC)c(OC)c4)n3c2)c1", "% Inhibition": 23}, {"smiles": "CCCN(Cc1c(C)nn(-c2ccccc2)c1N1CCN(CC)CC1)S(=O)(=O)c1ccc(C)cc1", "% Inhibition": -5}, {"smiles": "COc1ccc(C(=O)N(C(=O)c2ccc(OC)cc2)c2c3c(nc4ccccc24)CCCC3)cc1", "% Inhibition": 72}, {"smiles": "COc1cc(C)c2[nH]c3c(c(=O)c2c1)CN(CC(=O)Nc1ccc2c(c1)OCCO2)CC3", "% Inhibition": 16}, {"smiles": "CCOc1ccc(C2c3[nH]c4ccccc4c3C[C@H]3C(=O)N(C4CCN(Cc5ccccc5)CC4)CC(=O)N23)cc1OC", "note": "(stereo not given in full)", "% Inhibition": 80}, {"smiles": "Cc1cccc(-c2nc3nc(C)c(CC(=O)N4CCCCC4)c(C)n3n2)c1", "% Inhibition": 1}, {"smiles": "CCC1CN(CCCN2C(=O)CNC2=O)CCC1c1ccccc1", "note": "(stereo not given)", "% Inhibition": 0}, {"smiles": "COc1ccc(-c2cc3c(N4CCN(C)CC4)nccn3n2)cc1OC", "% Inhibition": 1}, {"smiles": "O=S(=O)(Nc1cccc2cccnc12)c1cccs1", "% Inhibition": 60}, {"smiles": "Cc1ccc(N2CCN(c3c(C(=O)N4CCCCC4)cnc4ccc(F)cc34)CC2)cc1", "% Inhibition": -8}, {"smiles": "O=S(=O)(c1ccco1)N1CC[C@H](Oc2ccccc2)C1", "% Inhibition": 2}, {"smiles": "Cc1ccc(C2=NC3(CCCC3)NC2=O)cc1", "% Inhibition": 3}, {"smiles": "N#Cc1cc(S(=O)(=O)NCCN(C2CC2)S(=O)(=O)c2ccc(Cl)c(C#N)c2)ccc1Cl", "% Inhibition": 75}, {"smiles": "Cc1ccccc1CNC(=O)CN(C(C)C)C1CCOCC1", "% Inhibition": 21}, {"smiles": "Clc1cccc(N2CCN(Cc3ccc(OC4CCNCC4)cc3)CC2)c1", "% Inhibition": 27}, {"smiles": "Cc1noc(C)c1CN1C[C@@H]2Oc3cc(F)ccc3C(=O)N(C)[C@@H]2C1", "% Inhibition": 92}, {"smiles": "Clc1ccc(-c2onc3c2CCCC3)cc1", "% Inhibition": 2}, {"smiles": "COc1cccc([C@H]2CC(=O)Nc3nc(N4CCCCC4)sc32)c1", "% Inhibition": 6}, {"smiles": "COc1ccc(NC(=O)Cn2c(C(F)(F)F)nc3cc4c(cc32)OCCCO4)cc1", "% Inhibition": 4}, {"smiles": "CC(C)c1cc(=O)[nH]c(-n2nc(C3CC3)cc2NC(=O)Cc2ccc(Cl)cc2)n1", "% Inhibition": 69}, {"smiles": "CS(=O)(=O)Nc1nc2c(s1)CN(C(=O)c1ccc3c(c1)CCC=C3)CC2", "% Inhibition": 0}, {"smiles": "COc1ccc(CCNC(=O)CCCC(=O)Nc2cccnc2)cc1OC", "% Inhibition": 3}, {"smiles": "C[n+]1ccccc1/C=C/c1c[nH]c2ccccc12", "% Inhibition": 90}, {"smiles": "c1cc(-c2nc3cc4ccccc4cc3[nH]2)nc(-c2nc3cc4ccccc4cc3[nH]2)c1", "% Inhibition": 99}, {"smiles": "O=C(N[C@H](c1ccccc1)C1CC1)c1cccnc1O", "% Inhibition": -9}, {"smiles": "Cc1c(S(=O)(=O)N2CCC[C@H](C(=O)NC3CC3)C2)cnn1C", "% Inhibition": -4}, {"smiles": "Clc1cc(CNCCc2ccccc2)ccc1OCc1ccccc1", "% Inhibition": -6}, {"smiles": "O=C(COCC(=O)Nc1cccc(Cl)c1Cl)NCCC1=CCCCC1", "% Inhibition": -3}, {"smiles": "CCn1nc(C)c(CN(C)C(=O)c2nn3cccnc3c2Cl)c1C", "% Inhibition": -2}, {"smiles": "CC1CCC(C)(NC(=O)Nc2ccn(C(C)C)n2)CC1", "note": "(stereo not given)", "% Inhibition": -11}, {"smiles": "COCc1cc(C)n(CC#N)c(=O)c1C#N", "% Inhibition": 11}, {"smiles": "CC[C@@H](CO)NC(=O)Nc1ccc(Cl)cc1", "% Inhibition": 6}, {"smiles": "N=C(Cc1ccccc1)NOC(=O)c1cccc2ccccc12", "% Inhibition": -11}, {"smiles": "CCc1ccc(NC(=O)c2sc3nc(C)c(C(=O)Nc4ccc(C)cc4C)c(-c4ccccc4Cl)c3c2N)cc1", "% Inhibition": 16}, {"smiles": "COc1ccc2oc(-c3ccc(CNC(=O)c4ccc(C)cc4)cc3)nc2c1", "% Inhibition": -3}, {"smiles": "Cc1ccc(S(=O)(=O)Nc2ccc(Oc3ccc(NS(=O)(=O)c4ccc(C)cc4)cc3)cc2)cc1", "% Inhibition": 3}, {"smiles": "CC(C)c1cccc(CN2C(=O)N[C@]3(CC(C)(C)OC3(C)C)C2=O)n1", "% Inhibition": -6}, {"smiles": "Cc1oc(=S)n2c1C[C@@H](c1ccccc1)N(Cc1ccccc1)C2", "% Inhibition": -15}, {"smiles": "CC[C@H]1Cn2c(C(=O)N3CCN(c4ccccn4)CC3)cc3c(Cl)ccc(c32)O1", "% Inhibition": -8}, {"smiles": "C[C@@H](C1CC1)N(C1CC1)S(=O)(=O)c1ccc(F)cc1F", "% Inhibition": -2}, {"smiles": "O=C(Nc1nncs1)NC(C1CC1)C1CC1", "% Inhibition": 0}, {"smiles": "CCOC(=O)N1CCc2c(nc(-c3ccc(C)cc3)n(CC(=O)Nc3ccc(C(C)C)cc3)c2=O)C1", "% Inhibition": -16}, {"smiles": "COc1ccc(CCNC(=O)c2cc3n(n2)CCN(Cc2cccc(F)c2)C3=O)cc1OC", "% Inhibition": 17}, {"smiles": "CC(C)(C)CCS(=O)(=O)N1CCC[C@H]1C1CCCCC1", "% Inhibition": 0}, {"smiles": "CC(C)(C)OC(=O)N1CCC2(CC1)NN=C1C=C(N3CCN(c4ccccc4F)CC3)N=CN12", "% Inhibition": -8}, {"smiles": "CC(=O)N1CCc2cc(-c3ccc(C(=O)NCCC(C)C)cc3)ccc21", "% Inhibition": 2}, {"smiles": "Cn1ccnc1[C@@H](NC(=O)c1ccnn1C(F)F)C(C)(C)CO", "% Inhibition": -2}, {"smiles": "O=C(CN1CCC[C@H]1C1CCCC1)NCC1CCCCC1", "% Inhibition": 27}, {"smiles": "CCOc1cc(CNc2cccc3ccccc23)cc(Br)c1OCC(=O)NC(C)(C)C", "% Inhibition": 89}, {"smiles": "CCN(CC)S(=O)(=O)c1ccc2c(c1)CCCN2C(=O)c1ccc2ccccc2c1", "% Inhibition": 1}, {"smiles": "C=CCNC(=O)N1CCC(c2nc(C)ccc2C(=O)N2CCCC2)CC1", "% Inhibition": -2}, {"smiles": "OCCNCc1ccc(Cl)cc1Cl", "% Inhibition": 0}, {"smiles": "CCOC(=O)Oc1c(OC)cc(C(=O)Nc2ccc3c(c2)sc(=O)n3C)cc1OC", "% Inhibition": 6}, {"smiles": "Cc1ccc(C(=O)Nc2ccc(N3CCN(c4c(F)c(F)c(F)c(F)c4F)CC3)cc2)c(Cl)c1", "% Inhibition": 10}, {"smiles": "O=C(NCC1CCOCC1)c1ccc2n[nH]c(=O)n2c1", "% Inhibition": -1}, {"smiles": "CCOC1CC(NC2CC(c3ccc(F)cc3)C2)C12CCC2", "note": "(stereo not given)", "% Inhibition": 67}, {"smiles": "CC(C)[C@H](OC(=O)n1ccnc1)C(=O)OC(C)(C)C", "% Inhibition": -10}, {"smiles": "Nc1c(-c2ccccc2)nsc1C(=O)NCc1ccc(F)cc1", "% Inhibition": -2}, {"smiles": "COc1cc(-c2nc3ccccc3s2)ccc1OCc1cccc2ccccc12", "% Inhibition": -7}, {"smiles": "Oc1cc(CC[C@H]2CCCCN2)cc(-c2cnc3ccccc3n2)c1", "% Inhibition": 73}, {"smiles": "CCN1C(=O)[C@@]2(CC(=O)Nc3c2c(C)nn3-c2ncnc3nc[nH]c23)c2cc(C)ccc21", "% Inhibition": 2}, {"smiles": "CCS(=O)(=O)Nc1cc2c(C(C)=O)c(C)oc2cc1C", "% Inhibition": 4}, {"smiles": "O=C(NCc1cc(F)cc(F)c1)c1csc(C(=O)NC2CC2)n1", "% Inhibition": -6}, {"smiles": "Cc1cc(Cn2cc(C(c3ccccc3)c3ccccc3)nn2)no1", "% Inhibition": -3}, {"smiles": "COc1ccc(OC)c(NC(=O)Cn2cnc3nc(N4CCOCC4)ncc3c2=O)c1", "% Inhibition": 8}, {"smiles": "Cc1nonc1N(Cc1ccc(Cl)cc1Cl)S(=O)(=O)c1ccccc1", "% Inhibition": -22}, {"smiles": "Cc1nc2cc(NC(=O)[C@@]3(C)CCCN(C(=O)c4ccccc4)C3)ccc2o1", "% Inhibition": 57}, {"smiles": "O=C(Nc1nc(Cc2ccccc2)cs1)C1CCOCC1", "% Inhibition": 2}, {"smiles": "CC(C)c1ccc(Oc2cnn(-c3cccc(Cl)c3)c(=O)c2Nc2cccc(C(=O)NC3CC3)c2)cc1", "% Inhibition": 48}, {"smiles": "COc1cccc(CNCCCn2ccnc2)c1OCc1ccc(F)cc1", "% Inhibition": 6}, {"smiles": "CCOC(=O)c1cc(F)cc(S(=O)(=O)Nc2ccnc3ncnn23)c1", "% Inhibition": 34}, {"smiles": "Cc1cc(C(=O)NCC[C@H](C)n2nc(C)cc2C)c2c(-c3ccc(F)cc3)noc2n1", "% Inhibition": -9}, {"smiles": "Nc1ncn(C(=O)c2ccc(Cl)cc2)n1", "% Inhibition": -14}, {"smiles": "Cn1c2cn(-c3ccc(F)cc3)c(-c3ccccc3)c2c(=O)n1-c1ccccc1", "% Inhibition": -1}, {"smiles": "Cc1nn(Cc2ccccc2)c2c1C(c1cccc(Cl)c1Cl)c1c(C)nn(Cc3ccccc3)c1O2", "% Inhibition": 9}, {"smiles": "NS(=O)(=O)Cc1ccc(CNc2ccc3ccc(F)cc3n2)cc1", "% Inhibition": 3}, {"smiles": "COc1ccc2c(c1)CCN2S(=O)(=O)c1ccc2c(c1)OCCO2", "% Inhibition": -4}, {"smiles": "CN1CCC(n2ncc3[nH]c(-c4ccc(C(F)(F)F)cc4)nc32)CC1", "% Inhibition": 96}, {"smiles": "O=C(c1ccccc1Cl)N1CCC[C@H](n2cnc3ccccc3c2=O)C1", "% Inhibition": 18}, {"smiles": "Cc1ccc(NS(=O)(=O)c2ccc(NC(=O)Cc3ccccc3)cc2)cc1C", "% Inhibition": 2}, {"smiles": "COc1ccccc1Nc1c(-c2cccs2)nc2ccccn12", "% Inhibition": -2}, {"smiles": "CC(C)Cc1cc(C(=O)N2CCc3c(C#N)cccc32)cc(O)n1", "% Inhibition": -8}, {"smiles": "Cc1ccc(NC(=O)CN2CCC3(CC2)NC(c2ccc(OC(F)(F)F)cc2)=NO3)c(C)c1", "% Inhibition": -5}, {"smiles": "COc1ccc(CN2CC[C@@H]3C(=O)NCCCCCCN(Cc4ccncc4)[C@@H]3C2)cc1Cn1ccnc1", "% Inhibition": 47}]}]}
